In general, inhibition refers to the drop in the measured response relative to a control, in per cent.

The structures appear in SMILES notation. Out of some 1,200 compounds screened, about 600 (50%) were called active. No stated cut-off is given here; in the data, active means inhibition above about 42%; inactive means the rest. So high a share suggests a set chosen from earlier hits. The list shows a part of the results. Entries with a potency or affinity are not part of this list.

This experiment deals with SUMO-conjugating enzyme UBC9 (Homo sapiens) (UniProt P63279). Briefly: SUMOylation inhibitor hit validation, confirmation, SUMOylation inhibitor project, biochemical, AlphaScreen (AID 2018). The conditions noted are these: AlphaScreen in vitro SUMOylation assay; at 35 µM; active compounds read high. (In Alpha technology, singlet oxygen from a donor bead excites a nearby acceptor bead.)
Sequence of SUMO-conjugating enzyme UBC9 (Homo sapiens) (P63279 whole entry, looked up): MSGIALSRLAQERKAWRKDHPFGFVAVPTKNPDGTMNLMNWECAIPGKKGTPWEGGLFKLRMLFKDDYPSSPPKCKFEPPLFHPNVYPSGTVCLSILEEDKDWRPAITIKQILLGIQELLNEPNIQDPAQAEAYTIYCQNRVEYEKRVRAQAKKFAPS
In the case of `O=c1oc2ccccc2c(Nc2cccc3cccnc23)c1[N+](=O)[O-]`, the inhibition was 7.5% (inactive).
Consider `COc1ccc2c(c1)Cc1sc(NC(=O)c3cccs3)nc1-2`, for which the inhibition is 51.9% (active).
Next, `COc1ccc(S(=O)(=O)N(C)c2ccc(C(=O)NCc3ccccn3)cc2)cc1`: 4.9% (inactive); `CCc1nc2sc(C(C)=O)c(N)c2c2c1CCCC2`: -13% (inactive).
Next, `Cc1cc(NCCO)c2cc(O)ccc2n1`: 3% (inactive); `Cn1nccc1NC(=O)Nc1cccc(Br)c1`: -0.2% (inactive).
Regarding `CCOC(=O)N1CCN(C2=C(NS(=O)(=O)c3ccc(NC(C)=O)cc3)C(=O)c3ccccc3C2=O)CC1`, the inhibition was 53.7% (active).
Regarding `Cc1cc2n(n1)SC(Nc1cccc3ccccc13)N2` (stereo not drawn), the inhibition was 14% (inactive).
Next, `Cc1cc(=O)n2[nH]c(N)c(N=Nc3ccccc3F)c2n1`: 12.9% (inactive); `COc1ccccc1Oc1c(C)oc2c(CN3CCN(C)CC3)c(O)ccc2c1=O`: 7% (inactive).
For `CCOC(=O)NC(=O)COC(=O)c1ccc(O)cc1`, the inhibition is 24.8% (inactive).
Next, `CCOC(=O)N1CCN(C2=C(NS(=O)(=O)c3ccc(C)cc3)C(=O)c3ccccc3C2=O)CC1`: 85.2% (active).
With `O=[N+]([O-])c1ccc(C=Nc2ccc(Cl)c([N+](=O)[O-])c2)s1`, the inhibition was 98.4% (active).
For the compound `COc1cccc(OC)c1C(=O)N1CCNCC1`, the inhibition was -1.1% (inactive).
Turning to `CC(C)c1ccccc1NC(=O)COc1ccc(C(=O)NCCc2ccccc2)cc1`, the inhibition was 26.7% (inactive).
Next, `Cc1nc2ccc(NC(=O)NCc3ccco3)cc2s1`: -8.1% (inactive); `COc1cc(=O)n(C)c2c(OCC3OC(C)(C)OC3(C)C)cccc12` (stereo not drawn): 11.2% (inactive).
Regarding `COc1cc2c(C#N)c(N3CCN(c4ccccc4OC)CC3)nc(N)c2c(N)n1`, the inhibition is 19.7% (inactive).
Next, `Clc1ccc(-c2nnc3c4ccccc4nc(N4CCOCC4)n23)cc1Cl`: 4% (inactive); `Cc1ccc(Cn2cccc(NS(C)(=O)=O)c2=O)cc1`: 26.5% (inactive).
Next, `Cc1cccc(NC2=C(NCCO)C(=O)c3ccccc3C2=O)c1`: 82% (active).
As to `Cc1c(C)c2cc(Cl)c(O)c(CN3CCN(C)CC3)c2oc1=O`, the inhibition was -1% (inactive).
Next, `Cc1ccc(-c2nn(-c3ccccc3)cc2/C=C2\SC(=S)N(CCCCCC(=O)O)C2=O)o1`: 74.8% (active); `O=[N+]([O-])c1cccc2cn[nH]c12`: -0.5% (inactive); `O=c1c(=Nc2ccccc2O)c(=O)c2ccccc12`: 9.9% (inactive).
Next, `COc1ccc2nc3ccccc3nc2c1N`: 66.5% (active); `COc1c(C)oc2cc(O)ccc2c1=O`: 3.3% (inactive).
Take `O=C1N=c2ccccc2=C1c1sc(Nc2ccc(O)cc2)nc1O`: the inhibition is 93.5% (active).

(Values after PubChem BioAssay AID2018 (Sanford-Burnham Center for Chemical Genomics, 2009).)
